# Assays:
# Assay in all cases: DAPPL (digital affinity profiling via proximity ligation, sequencing); 10 mM Tris-HCl pH 7.5, 50 mM NaCl, 1 mM DTT, 4% glycerol, room temperature, 30 min; GST-TFs on glutathione beads, 16-mer random dsDNA library, 0.1% formaldehyde crosslink after washing; high values mean tight binding
# Conditions in all cases: protein: recombinant; tags: N-terminal GST; dsDNA, one strand shown
# FLI1 = molecular target: T1, FLI1 (Homo sapiens, UniProt Q01543 1-452)
# T1 sequence: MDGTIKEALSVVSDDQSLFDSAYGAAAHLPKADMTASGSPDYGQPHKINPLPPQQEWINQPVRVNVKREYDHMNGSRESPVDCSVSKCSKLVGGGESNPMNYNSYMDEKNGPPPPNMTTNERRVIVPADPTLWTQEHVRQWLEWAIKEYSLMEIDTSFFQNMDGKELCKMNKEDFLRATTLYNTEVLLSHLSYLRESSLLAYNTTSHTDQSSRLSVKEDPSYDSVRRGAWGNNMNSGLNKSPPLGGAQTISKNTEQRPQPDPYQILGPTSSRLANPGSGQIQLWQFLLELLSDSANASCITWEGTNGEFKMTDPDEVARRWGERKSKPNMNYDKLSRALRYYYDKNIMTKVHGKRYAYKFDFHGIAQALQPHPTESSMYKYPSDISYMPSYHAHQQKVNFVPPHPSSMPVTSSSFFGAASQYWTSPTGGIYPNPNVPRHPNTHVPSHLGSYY
# How it was run: (§1)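 Binding signal is given per hexamer as its read frequency for a factor divided by its frequency in the tag-only sample. GST-fused human transcription factors were expressed in yeast, captured on glutathione beads, barcoded with DNA and pooled with that sample, then incubated with 200 nmole of a 16-mer random double-stranded DNA library in Tris/NaCl/DTT/glycerol buffer for 30 min at room temperature. The pools were then washed, crosslinked, proximity-ligated, amplified by PCR and sequenced on an Illumina NextSeq500.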
# ELK1 = molecular target: T2, ELK1 (Homo sapiens, UniProt P19419 1-428)
# T2 sequence: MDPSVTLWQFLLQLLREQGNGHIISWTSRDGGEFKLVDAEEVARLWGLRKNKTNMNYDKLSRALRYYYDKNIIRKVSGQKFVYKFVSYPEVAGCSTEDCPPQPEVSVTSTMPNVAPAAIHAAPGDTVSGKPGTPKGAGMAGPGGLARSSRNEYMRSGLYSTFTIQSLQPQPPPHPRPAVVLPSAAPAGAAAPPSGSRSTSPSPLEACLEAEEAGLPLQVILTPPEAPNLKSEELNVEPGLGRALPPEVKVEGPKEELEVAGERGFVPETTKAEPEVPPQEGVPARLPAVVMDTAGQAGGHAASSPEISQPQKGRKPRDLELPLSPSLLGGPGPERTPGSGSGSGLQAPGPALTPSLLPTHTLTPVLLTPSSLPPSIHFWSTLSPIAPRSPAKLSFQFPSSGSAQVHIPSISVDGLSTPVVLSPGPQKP
# How it was run: as §1
# GABPA = molecular target: T3, GABPA (Homo sapiens, UniProt Q06546 1-454)
# T3 sequence: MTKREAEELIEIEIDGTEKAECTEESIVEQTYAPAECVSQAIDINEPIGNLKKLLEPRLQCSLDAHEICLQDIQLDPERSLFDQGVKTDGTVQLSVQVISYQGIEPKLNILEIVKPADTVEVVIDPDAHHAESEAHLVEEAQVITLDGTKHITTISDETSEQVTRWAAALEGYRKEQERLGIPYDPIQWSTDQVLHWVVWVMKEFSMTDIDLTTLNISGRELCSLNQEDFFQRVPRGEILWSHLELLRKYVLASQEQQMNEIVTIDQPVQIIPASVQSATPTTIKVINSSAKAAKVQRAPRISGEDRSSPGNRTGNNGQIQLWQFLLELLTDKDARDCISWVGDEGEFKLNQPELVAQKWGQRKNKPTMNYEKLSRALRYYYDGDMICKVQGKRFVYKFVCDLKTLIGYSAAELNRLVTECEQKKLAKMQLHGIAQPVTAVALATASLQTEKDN
# How it was run: as §1
# ERG = molecular target: T4, ERG (Homo sapiens, UniProt P11308 1-479)
# T4 sequence: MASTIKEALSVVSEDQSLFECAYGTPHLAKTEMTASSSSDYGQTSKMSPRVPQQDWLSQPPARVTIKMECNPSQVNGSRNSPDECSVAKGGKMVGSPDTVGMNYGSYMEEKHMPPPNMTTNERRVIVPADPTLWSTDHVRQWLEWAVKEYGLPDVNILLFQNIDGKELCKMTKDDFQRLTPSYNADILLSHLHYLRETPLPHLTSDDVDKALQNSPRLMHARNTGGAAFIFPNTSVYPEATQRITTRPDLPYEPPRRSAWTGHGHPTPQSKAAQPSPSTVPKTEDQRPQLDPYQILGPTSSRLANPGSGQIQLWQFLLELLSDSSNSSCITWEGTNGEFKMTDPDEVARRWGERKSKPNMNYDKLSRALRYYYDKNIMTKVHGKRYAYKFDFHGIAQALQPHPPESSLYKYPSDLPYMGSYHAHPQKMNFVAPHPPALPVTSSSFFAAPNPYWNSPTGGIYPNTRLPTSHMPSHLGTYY
# How it was run: as §1
# ELF1 = ELF1 (Homo sapiens, UniProt P32519 1-619)
# Sequence of ELF1 (P32519 whole entry): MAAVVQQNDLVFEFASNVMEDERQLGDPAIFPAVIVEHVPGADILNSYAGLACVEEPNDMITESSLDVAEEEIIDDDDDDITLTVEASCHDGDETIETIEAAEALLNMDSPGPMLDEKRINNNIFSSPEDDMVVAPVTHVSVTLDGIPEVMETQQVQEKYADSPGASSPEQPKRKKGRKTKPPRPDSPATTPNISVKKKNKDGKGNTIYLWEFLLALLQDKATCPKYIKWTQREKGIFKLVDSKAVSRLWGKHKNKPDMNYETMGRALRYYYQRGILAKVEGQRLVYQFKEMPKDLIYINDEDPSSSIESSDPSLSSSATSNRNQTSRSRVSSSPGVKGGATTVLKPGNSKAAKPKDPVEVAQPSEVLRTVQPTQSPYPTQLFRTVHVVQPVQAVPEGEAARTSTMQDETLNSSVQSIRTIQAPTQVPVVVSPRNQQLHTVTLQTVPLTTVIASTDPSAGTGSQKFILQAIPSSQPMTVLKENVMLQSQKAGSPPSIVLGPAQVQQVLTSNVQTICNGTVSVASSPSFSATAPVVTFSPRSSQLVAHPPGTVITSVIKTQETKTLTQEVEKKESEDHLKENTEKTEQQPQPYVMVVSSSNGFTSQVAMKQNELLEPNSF
# How it was run: as §1
# EHF = molecular target: T5, EHF (Homo sapiens, UniProt Q9NZC4 1-300)
# T5 sequence: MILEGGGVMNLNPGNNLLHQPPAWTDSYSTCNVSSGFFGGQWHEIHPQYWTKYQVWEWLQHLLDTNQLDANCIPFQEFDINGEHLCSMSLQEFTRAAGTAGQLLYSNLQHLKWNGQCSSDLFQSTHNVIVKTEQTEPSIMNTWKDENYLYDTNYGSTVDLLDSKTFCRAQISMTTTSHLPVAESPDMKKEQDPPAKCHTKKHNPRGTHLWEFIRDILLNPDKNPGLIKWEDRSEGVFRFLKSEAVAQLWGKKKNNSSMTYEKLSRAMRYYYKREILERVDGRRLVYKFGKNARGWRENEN
# How it was run: as §1
# SPI1 = SPI1 (Homo sapiens, UniProt P17947 1-270)
# How it was run: as §1
# SPIB = SPIB (Homo sapiens, UniProt Q01892 1-262)
# Sequence of SPIB (Q01892 whole entry): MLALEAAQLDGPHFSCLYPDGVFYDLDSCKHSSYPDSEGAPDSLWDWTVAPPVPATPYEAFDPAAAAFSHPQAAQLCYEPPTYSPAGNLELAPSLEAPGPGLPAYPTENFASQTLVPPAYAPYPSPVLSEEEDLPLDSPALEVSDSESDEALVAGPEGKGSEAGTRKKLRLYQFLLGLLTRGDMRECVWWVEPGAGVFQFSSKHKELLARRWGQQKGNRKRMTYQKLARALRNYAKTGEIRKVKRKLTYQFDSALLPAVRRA
# How it was run: as §1
# ELK3 = molecular target: T6, ELK3 (Homo sapiens, UniProt P41970 1-407)
# T6 sequence: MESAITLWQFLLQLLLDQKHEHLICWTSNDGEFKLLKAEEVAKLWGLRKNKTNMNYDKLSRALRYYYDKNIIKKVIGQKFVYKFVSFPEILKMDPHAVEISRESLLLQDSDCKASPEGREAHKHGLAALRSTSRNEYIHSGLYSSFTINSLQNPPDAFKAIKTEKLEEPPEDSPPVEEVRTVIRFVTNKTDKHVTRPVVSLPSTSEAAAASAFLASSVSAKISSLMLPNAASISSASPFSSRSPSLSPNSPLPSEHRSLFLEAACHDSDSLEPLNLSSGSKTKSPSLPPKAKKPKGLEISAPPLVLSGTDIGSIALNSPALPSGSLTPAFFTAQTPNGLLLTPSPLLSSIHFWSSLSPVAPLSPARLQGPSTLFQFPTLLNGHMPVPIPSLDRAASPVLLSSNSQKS
# How it was run: as §1
# ETV5 = ETV5 (Homo sapiens, UniProt P41161 1-510)
# Sequence of ETV5 (P41161 whole entry): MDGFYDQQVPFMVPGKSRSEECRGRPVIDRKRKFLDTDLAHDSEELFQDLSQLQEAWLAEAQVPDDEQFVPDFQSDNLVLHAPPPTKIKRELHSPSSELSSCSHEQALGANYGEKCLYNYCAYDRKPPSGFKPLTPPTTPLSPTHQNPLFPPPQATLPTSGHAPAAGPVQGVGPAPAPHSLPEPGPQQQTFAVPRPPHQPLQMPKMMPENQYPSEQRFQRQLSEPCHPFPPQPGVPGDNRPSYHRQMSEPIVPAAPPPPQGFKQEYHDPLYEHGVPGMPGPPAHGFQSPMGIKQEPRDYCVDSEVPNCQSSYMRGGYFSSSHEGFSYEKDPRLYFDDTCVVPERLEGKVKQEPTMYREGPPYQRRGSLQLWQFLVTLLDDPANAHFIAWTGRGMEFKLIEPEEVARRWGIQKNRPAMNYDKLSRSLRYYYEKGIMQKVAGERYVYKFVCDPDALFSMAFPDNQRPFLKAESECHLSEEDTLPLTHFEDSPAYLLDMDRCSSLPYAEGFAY
# How it was run: as §1
# SPIC = molecular target: T7, SPIC (Homo sapiens, UniProt Q8N5J4 1-248)
# T7 sequence: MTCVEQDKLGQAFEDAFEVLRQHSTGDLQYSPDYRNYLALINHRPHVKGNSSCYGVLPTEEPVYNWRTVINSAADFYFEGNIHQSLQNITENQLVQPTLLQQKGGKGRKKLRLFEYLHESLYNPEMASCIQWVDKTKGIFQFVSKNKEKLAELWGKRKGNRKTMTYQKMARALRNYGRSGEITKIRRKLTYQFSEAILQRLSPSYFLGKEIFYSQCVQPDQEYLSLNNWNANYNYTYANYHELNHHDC
# How it was run: as §1
# ELF4 = ELF4 (Homo sapiens, UniProt Q99607 1-663)
# Sequence of ELF4 (Q99607 whole entry): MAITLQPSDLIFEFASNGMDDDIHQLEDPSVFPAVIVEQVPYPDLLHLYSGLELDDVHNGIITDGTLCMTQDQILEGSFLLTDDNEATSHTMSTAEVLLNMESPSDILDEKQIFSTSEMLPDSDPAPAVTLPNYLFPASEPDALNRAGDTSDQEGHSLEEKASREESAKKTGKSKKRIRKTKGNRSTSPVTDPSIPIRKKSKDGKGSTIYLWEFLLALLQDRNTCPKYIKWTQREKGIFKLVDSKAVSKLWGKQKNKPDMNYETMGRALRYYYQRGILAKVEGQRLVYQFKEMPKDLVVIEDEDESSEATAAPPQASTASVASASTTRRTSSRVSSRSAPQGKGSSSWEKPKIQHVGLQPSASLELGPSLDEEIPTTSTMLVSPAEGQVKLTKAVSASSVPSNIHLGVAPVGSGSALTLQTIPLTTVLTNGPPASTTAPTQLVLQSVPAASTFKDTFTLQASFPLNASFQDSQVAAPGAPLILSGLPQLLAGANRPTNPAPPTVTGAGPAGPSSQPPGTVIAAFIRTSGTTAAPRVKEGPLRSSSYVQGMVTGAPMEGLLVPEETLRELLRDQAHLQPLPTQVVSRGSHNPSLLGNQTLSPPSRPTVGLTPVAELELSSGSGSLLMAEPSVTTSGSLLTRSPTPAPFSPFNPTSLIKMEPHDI
# How it was run: as §1
# ETV1 = ETV1 (Homo sapiens, UniProt P50549 1-477)
# Sequence of ETV1 (P50549 whole entry): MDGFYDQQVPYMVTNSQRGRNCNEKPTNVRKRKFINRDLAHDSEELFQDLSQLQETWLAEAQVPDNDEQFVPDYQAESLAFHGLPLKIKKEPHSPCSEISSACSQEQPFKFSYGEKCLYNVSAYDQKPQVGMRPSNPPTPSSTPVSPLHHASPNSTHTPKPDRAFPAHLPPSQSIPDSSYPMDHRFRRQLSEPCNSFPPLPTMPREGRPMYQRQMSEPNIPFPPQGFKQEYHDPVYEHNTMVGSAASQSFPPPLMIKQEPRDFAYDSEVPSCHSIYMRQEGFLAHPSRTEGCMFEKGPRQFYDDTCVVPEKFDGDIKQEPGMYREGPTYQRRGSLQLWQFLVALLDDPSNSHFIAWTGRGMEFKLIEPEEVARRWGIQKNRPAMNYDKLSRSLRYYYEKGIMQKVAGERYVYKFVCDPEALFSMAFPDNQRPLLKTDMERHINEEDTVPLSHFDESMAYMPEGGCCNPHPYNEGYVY
# How it was run: as §1
# ERF = molecular target: T8, ERF (Homo sapiens, UniProt P50548 1-548)
# T8 sequence: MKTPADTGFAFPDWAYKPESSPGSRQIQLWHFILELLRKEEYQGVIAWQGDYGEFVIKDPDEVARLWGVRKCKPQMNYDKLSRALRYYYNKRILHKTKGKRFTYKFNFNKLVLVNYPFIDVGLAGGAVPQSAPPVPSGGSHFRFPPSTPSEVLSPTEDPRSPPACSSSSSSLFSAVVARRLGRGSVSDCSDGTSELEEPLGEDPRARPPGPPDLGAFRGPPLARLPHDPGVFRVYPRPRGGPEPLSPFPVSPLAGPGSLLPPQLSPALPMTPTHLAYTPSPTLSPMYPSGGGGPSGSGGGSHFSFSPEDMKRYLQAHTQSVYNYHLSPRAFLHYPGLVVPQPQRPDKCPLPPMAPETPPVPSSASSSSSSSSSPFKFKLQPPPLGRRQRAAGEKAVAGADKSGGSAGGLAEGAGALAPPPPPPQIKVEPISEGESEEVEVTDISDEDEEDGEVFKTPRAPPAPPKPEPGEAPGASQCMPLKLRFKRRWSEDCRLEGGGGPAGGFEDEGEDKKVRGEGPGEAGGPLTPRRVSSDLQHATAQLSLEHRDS
# How it was run: as §1
# ETV3L = molecular target: T9, ETV3L (Homo sapiens, UniProt Q6ZN32 1-361)
# T9 sequence: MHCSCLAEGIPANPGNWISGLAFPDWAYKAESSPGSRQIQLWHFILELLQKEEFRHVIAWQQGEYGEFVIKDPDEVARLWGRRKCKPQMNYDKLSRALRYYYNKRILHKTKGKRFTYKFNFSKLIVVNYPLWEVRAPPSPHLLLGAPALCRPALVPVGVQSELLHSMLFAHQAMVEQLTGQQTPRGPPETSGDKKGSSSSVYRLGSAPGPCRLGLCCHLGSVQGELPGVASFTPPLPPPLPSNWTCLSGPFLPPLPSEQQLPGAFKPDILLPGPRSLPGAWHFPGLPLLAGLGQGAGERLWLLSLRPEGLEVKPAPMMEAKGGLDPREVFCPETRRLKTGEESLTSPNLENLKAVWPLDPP
# How it was run: as §1
# ETS2 = molecular target: T10, ETS2 (Homo sapiens, UniProt P15036 1-469)
# T10 sequence: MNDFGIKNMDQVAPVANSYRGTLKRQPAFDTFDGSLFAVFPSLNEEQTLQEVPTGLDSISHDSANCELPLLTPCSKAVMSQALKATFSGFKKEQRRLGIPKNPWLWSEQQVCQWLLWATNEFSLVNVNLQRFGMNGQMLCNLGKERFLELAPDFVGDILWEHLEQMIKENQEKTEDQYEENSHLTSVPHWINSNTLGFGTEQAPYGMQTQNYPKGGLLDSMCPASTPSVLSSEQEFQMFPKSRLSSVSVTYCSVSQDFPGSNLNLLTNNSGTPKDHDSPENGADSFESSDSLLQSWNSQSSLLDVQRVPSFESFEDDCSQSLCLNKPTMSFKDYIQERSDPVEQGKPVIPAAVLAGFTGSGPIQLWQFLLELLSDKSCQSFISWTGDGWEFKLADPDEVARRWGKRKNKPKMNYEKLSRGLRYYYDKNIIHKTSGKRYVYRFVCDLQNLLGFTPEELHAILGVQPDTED
# How it was run: as §1
# ELF5 = molecular target: T11, ELF5 (Homo sapiens, UniProt Q9UKW6-2 1-255)
# T11 sequence: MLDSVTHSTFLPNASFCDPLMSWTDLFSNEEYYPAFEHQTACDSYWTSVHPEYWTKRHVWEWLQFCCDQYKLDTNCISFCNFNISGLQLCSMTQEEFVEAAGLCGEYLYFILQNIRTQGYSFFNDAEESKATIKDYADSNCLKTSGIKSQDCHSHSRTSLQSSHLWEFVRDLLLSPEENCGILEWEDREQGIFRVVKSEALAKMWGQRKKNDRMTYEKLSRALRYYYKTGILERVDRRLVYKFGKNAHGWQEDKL
# How it was run: as §1
# ETV3 = molecular target: T12, ETV3 (Homo sapiens, UniProt P41162-2 1-143)
# T12 sequence: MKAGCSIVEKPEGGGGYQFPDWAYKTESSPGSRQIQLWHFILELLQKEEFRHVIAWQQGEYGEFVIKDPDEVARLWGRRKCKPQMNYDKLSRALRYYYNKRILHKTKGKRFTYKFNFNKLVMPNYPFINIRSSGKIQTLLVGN
# How it was run: as §1
# ETV6 = ETV6 (Homo sapiens, UniProt P41212 1-452)
# Sequence of ETV6 (P41212 whole entry): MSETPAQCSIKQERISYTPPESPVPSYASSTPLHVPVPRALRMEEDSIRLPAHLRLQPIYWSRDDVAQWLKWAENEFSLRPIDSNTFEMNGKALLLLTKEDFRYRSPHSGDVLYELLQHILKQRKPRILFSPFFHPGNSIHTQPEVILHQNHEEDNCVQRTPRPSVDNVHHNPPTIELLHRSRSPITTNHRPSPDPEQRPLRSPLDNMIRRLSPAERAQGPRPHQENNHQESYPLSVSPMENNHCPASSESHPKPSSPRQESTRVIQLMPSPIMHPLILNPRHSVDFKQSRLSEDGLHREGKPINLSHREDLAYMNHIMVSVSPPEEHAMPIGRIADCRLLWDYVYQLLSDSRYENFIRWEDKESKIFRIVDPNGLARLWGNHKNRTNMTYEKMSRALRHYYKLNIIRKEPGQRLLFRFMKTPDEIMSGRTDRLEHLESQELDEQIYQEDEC
# How it was run: as §1
sequence,measurement,setting,value
ACGGCA,binding signal,FLI1,"1.04 fold enrichment (6-mer frequency, TF over GST control)"
same,binding signal,ELK1,"1.01 fold enrichment (6-mer frequency, TF over GST control)"
same,binding signal,GABPA,"1.1 fold enrichment (6-mer frequency, TF over GST control)"
same,binding signal,ERG,"1.03 fold enrichment (6-mer frequency, TF over GST control)"
same,binding signal,ELF1,"1.04 fold enrichment (6-mer frequency, TF over GST control)"
same,binding signal,EHF,"1.11 fold enrichment (6-mer frequency, TF over GST control)"
same,binding signal,SPI1,"1.05 fold enrichment (6-mer frequency, TF over GST control)"
same,binding signal,SPIB,"1.1 fold enrichment (6-mer frequency, TF over GST control)"
same,binding signal,ELK3,"1.01 fold enrichment (6-mer frequency, TF over GST control)"
same,binding signal,ETV5,"1.13 fold enrichment (6-mer frequency, TF over GST control)"
same,binding signal,SPIC,"1.05 fold enrichment (6-mer frequency, TF over GST control)"
same,binding signal,ELF4,"1.06 fold enrichment (6-mer frequency, TF over GST control)"
same,binding signal,ETV1,"1.03 fold enrichment (6-mer frequency, TF over GST control)"
same,binding signal,ERF,"1.01 fold enrichment (6-mer frequency, TF over GST control)"
same,binding signal,ETV3L,"1.1 fold enrichment (6-mer frequency, TF over GST control)"
same,binding signal,ETS2,"1.09 fold enrichment (6-mer frequency, TF over GST control)"
same,binding signal,ELF5,"1.03 fold enrichment (6-mer frequency, TF over GST control)"
same,binding signal,ETV3,"1.06 fold enrichment (6-mer frequency, TF over GST control)"
same,binding signal,ETV6,"1.14 fold enrichment (6-mer frequency, TF over GST control)"

# From PMC7862700, “An all-to-all approach to the identification of sequence-specific readers for epigenetic DNA modifications on cytosine”
